Consider 99 compounds from PubChem BioAssay AID504466 (National Center for Advancing Translational Sciences (NCATS), 2011).

Molecules are shown by their SMILES. Screen size: about 330,000 compounds; about 4,200 (1.3%) were called active. Where a call stands in place of a potency, no number is given. Another 6% or so got no clear call; they are omitted. Calls follow the shape of the dose curve; as a rule, active = well fitted activation curve with a large enough effect; inconclusive = small, poorly fitted or top-dose-only effect; inactive = no such curve, though single readings can be large or run the other way. Many of the other results were omitted from the sample, so actives are more common in it than they were.
Potency is read from the fitted curve at half-maximal effect.

This test can be described thus: qHTS screen for small molecules that induce genotoxicity in human embryonic kidney (HEK293T) cells expressing luciferase-tagged ELG1. Also: nearly all actives have a fitted effect of over 60% in size. The note with it: HEK293T ELG1-luciferase reporter, luminescence, 16 h; series mostly up to 46 µM. Summed up: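 After overnight (16 hr) compound treatment at 37 °C, ELG1-luciferase HEK293T cells were lysed with ONE-Glo; luminescence quantified 30 min later at room temperature.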
Turning to `O=C(Nc1nc(-c2ccc(-c3ccccc3)cc2)cs1)c1cnccn1`, the Potency result is “inactive”. The result for `O=C(NC(=S)Nc1ccc(Br)cc1F)C1CCCCC1` reads “inactive”; that for `CC1CCCCC1NC(=O)COc1ccc(C#N)cc1` (centres undefined), “inactive”; that for `O=C(CN1CCN(c2ccccn2)CC1)N1CCc2ccccc21`, “inactive”. In the case of `C[C@H](CO)N1C[C@H](C)[C@H](CN(C)CC2CC2)Oc2ccc(NC(=O)CCN3CCOCC3)cc2C1=O`, the Potency result is “inactive”. With `O=C(COC(=O)c1ccccn1)NNC(=O)c1ccc(Br)cc1`, the Potency entry is “inactive”.

As to `O=C(Nc1ccn(Cc2ccccc2)n1)c1cccc(F)c1`, the Potency was 23.1 µM (active). The result for `O=C(Nc1cccc(S(=O)(=O)NC2=NCCC2)c1)c1ccc(F)cc1F` reads “inactive”; that for `O=C(NOCc1ccccc1)c1cccc([N+](=O)[O-])c1`, “inactive”. Regarding `COc1ccc(CCNC(=O)COC(=O)c2cnc(Cl)c(Cl)c2)cc1`, the Potency entry was “inactive”. For the compound `Cc1cccc(C)c1OCCN1CCOCC1`, the Potency result was “inactive”. Turning to `Cc1c(NC(=O)C(C)OC(=O)c2ccccc2O)c(=O)n(-c2ccccc2)n1C` (centres undefined), the Potency result is “inactive”.

As for `O=C(NCc1ccco1)c1nn2cccnc2c1Cl`, the Potency result was “inactive”. For the compound `COc1ccc(-c2nc3cc(C)ccn3c2NC2CCCCC2)cc1SC1CCCCC1`, the Potency result was “inactive”.

For the compound `COc1ccc2nc3n(c(=O)c2c1)-c1ccc(Cl)cc1C(=O)NC3Cc1ccccc1` (centres undefined), the Potency entry is “inactive”. Consider `N#Cc1ccc(C2N=C(c3ccccc3)NO2)cc1` (centres undefined), for which the Potency is 5.17 µM (active). Take `COC(=O)c1ccc(CSc2nc3cc(Cl)ccc3o2)cc1`: the Potency result is “inactive”. Next, `C=CCNC(=O)c1csc(-c2ccccc2)n1`: “inactive”; `CC(=O)c1ccc2c(c1)OCCOCCOc1ccc(C(C)=O)cc1OCCOCCO2`: “inactive”. On to `O=C(C[n+]1cc(Br)cc2ccccc21)c1ccc(F)cc1`, for which the Potency result was “inactive”. For the compound `Cn1c(N)c(C(=O)COC(=O)c2cccc(S(=O)(=O)N3CCOCC3)c2)c(=O)n(C)c1=O`, the Potency result was “inactive”. With `Oc1ccc(/C=N/NC2=NCCCCC2)c(O)c1`, the Potency is 7.31 µM (active). Turning to `Cc1cccc(C(=O)OCC(=O)NC(C)C2CC3CCC2C3)c1O` (centres undefined), the Potency result was “inactive”. For `CN1CN(C)c2ccc([N+](=O)[O-])c3cccc1c23`, the Potency result was “inactive”. For `CCS(=O)(=O)Nc1cccc(-c2cc(-c3ccccc3)c3cc(C)ccc3n2)c1`, the Potency result is “inactive”.

On to `C[C@H](CO)N1C[C@H](C)[C@@H](CN(C)C(=O)Nc2ccc3c(c2)OCO3)Oc2c(cccc2N(C)C)C1=O`, for which the Potency result is “inactive”. Regarding `O=C(O)Cc1ccc(NC(=O)Nc2cccc3ccccc23)cc1`, the Potency result is “inactive”. Turning to `C/C(=N\O)C1(C)N(O)C(C)(C)C(c2ccc(Br)cc2)=[N+]1[O-]` (centres undefined), the Potency entry is “inactive”. The result for `CCN(C(=O)COC(=O)CCC(=O)c1cccs1)C1CCCCC1` reads “inactive”.

With `COC(=O)c1oc2ccc(Br)cc2c1NC(C)=O`, the Potency result is “inactive”.

In the case of `O=C(Nc1cc(C(F)(F)F)ccc1Cl)C(=O)N1CCCCC1`, the Potency result was “inactive”.

For the compound `COc1cc(SC)ccc1C(=O)N(Cc1ccccc1)c1ccccc1`, the Potency result is “inactive”. Next, `O=C(Nc1ccn(Cc2ccccc2F)n1)c1ccc(COc2ccc(Cl)cc2Cl)o1`: “inactive”.

As for `O=C(CNC(=O)c1ccco1)NNC(=O)c1ccc(Br)cc1`, the Potency entry was “inactive”. Consider `Cn1c(N)c(C(=O)COC(=O)c2ccc3ccccc3c2)c(=O)n(C)c1=O`, for which the Potency result was “inactive”. Next, `Cc1ccc(-n2c(C)cc(C(=O)CSc3nnc4ccccn34)c2C)cc1`: 5.17 µM (active); `CCNC(=S)N1CCN(S(=O)(=O)c2ccc(Cl)s2)CC1`: “inactive”; `COc1ccccc1Oc1ccc(N/C=C2/CCCC2=O)cc1`: “inactive”. The result for `COc1cccc(CNC(C)C(=O)Nc2ccc(S(=O)(=O)N3CCCC3)cc2)c1` (centres undefined) reads “inactive”; that for `Cc1ccc(C(=O)Nc2ccc(NC(=O)c3cccs3)cc2)c(C)c1`, “inactive”.

In the case of `Cc1noc(C)c1S(=O)(=O)N(C)C[C@H]1Oc2c(NC(=O)Nc3ccc4c(c3)OCO4)cccc2C(=O)N([C@H](C)CO)C[C@@H]1C`, the Potency entry was “inactive”. Regarding `O=C(CSc1ccsc1[N+](=O)[O-])N1CCCCC1`, the Potency result was “inactive”. As to `Cc1ccc(S(=O)(=O)NCCC(=O)Nc2cccc(S(N)(=O)=O)c2)cc1C`, the Potency result is “inactive”.

Consider `CCCCOc1ccc(-c2nnc(-c3ccco3)o2)cc1`, for which the Potency was 3.66 µM (active). With `C=CCN(C(=O)Nc1ccc2c(c1)nc(C)n2C)c1ccccc1`, the Potency entry is “inactive”. Consider `O=c1c2c(nc3nc[nH]n13)CCC2`, for which the Potency result is “inactive”.

On to `C[C@@H]1CN([C@@H](C)CO)C(=O)c2cccc(NS(=O)(=O)c3ccc(F)cc3)c2O[C@H]1CN(C)C(=O)NC1CCCCC1`, for which the Potency entry was “inactive”.

In the case of `Cn1nnnc1SCC(=O)Nc1cccc(S(=O)(=O)N2CCCCC2)c1`, the Potency entry was “inactive”. Take `CCC(CO)Oc1cc(NC(=O)c2cccc3ccccc23)c2ncn(C(C)C)c2c1` (centres undefined): the Potency entry is “inactive”. `CC1(C)C(c2cccs2)=[N+]([O-])C2(CCCCC2=O)N1O` (centres undefined): the Potency entry was “inactive”. For the compound `CCOC(=O)c1oc2ccccc2c1NC(=O)c1cccs1`, the Potency entry was “inactive”. In the case of `CCOC(=O)COc1cc(O)c2c(=O)cc(-c3ccccc3)oc2c1`, the Potency result was “inactive”. Regarding `O=C(NC1CCCCC1)c1ccc(-c2ccc(Cl)cc2)o1`, the Potency result is “inactive”. For the compound `Cc1ccc(C(=O)NCCNC(=O)c2cnccn2)cc1`, the Potency entry is “inactive”. For the compound `Cc1cccc(N2O[C@H]3C=CC2CCCC3)n1`, the Potency entry was “inactive”. Consider `Cc1ccc2c(c1)C1C[N+](C)(CC(=O)c3ccccc3)CCC1N2C(=O)c1ccccc1Cl` (centres undefined), for which the Potency entry is “inactive”. Regarding `CCOC(=O)c1cc2cc(C)ccc2[nH]1`, the Potency is 20.6 µM (active).

Consider `CC1Sc2ccc(C(=O)NCc3ccccc3Cl)cc2NC1=O` (centres undefined), for which the Potency entry was “inactive”.

In the case of `CN(C)c1ccc(-c2nnc(-c3cccnc3)o2)cc1`, the Potency was 10.3 µM (active). Next, `O=C(Cc1ccccc1)NNC(=O)C1CCN(c2ncccn2)CC1`: “inactive”; `Cc1ccccc1CC1(CO)CCCN(C(=O)c2cc(-c3ccccc3)no2)C1` (centres undefined): “inactive”. `CCCc1cc(=O)[nH]c(SCC(=O)Nc2ccc(C(=O)Nc3ccccc3OC)cc2)n1`: the Potency result is “inactive”. Next, `C[C@H](CO)N1C[C@H](C)[C@@H](CN(C)C(=O)NC2CCCCC2)Oc2ccc(NC(=O)c3ccncc3)cc2C1=O`: “inactive”. Consider `Cc1cc2nc(SCCN3CCOCC3)[nH]c2cc1C`, for which the Potency is 18.4 µM (active). Take `CC[C@]12c3[nH]c4cc(CCC(=O)N(C)C)ccc4c3CCN1C(=O)[C@@H](CC(=O)NCc1ccco1)C[C@@H]2C(=O)N1CCN(C(=O)c2ccco2)CC1`: the Potency entry was “inactive”.

In the case of `CCC1(CC)NC(=O)N(Cc2nc3ccccc3s2)C1=O`, the Potency entry is “inactive”. With `COc1ccc(-c2sc3ccc(OC)cc3c2C#Cc2ccccn2)cc1`, the Potency entry is “inactive”. The result for `O=C(Nc1cccc2ccccc12)c1onc2c1CCCC2` reads 16.4 µM (active); that for `Cc1ccc(NC(=O)C2CCC(C(C)(C)C)CC2)cc1S(=O)(=O)N1CCOCC1` (centres undefined), “inactive”; that for `COc1cc(/C=C/C(=O)Nc2ccc(OC)c(S(=O)(=O)N3CCOCC3)c2)ccc1OCC#N`, “inactive”. In the case of `CC(OC(=O)/C=C/c1ccccc1)C(=O)Nc1ccc(C(N)=O)cc1` (centres undefined), the Potency entry was “inactive”. Next, `O=C(NCc1ccccn1)c1cc2ccccc2oc1=O`: 14.6 µM (active); `CCCc1cc(C(=O)N2CCCC(CO)(CCCc3ccccc3)C2)n(C)n1` (centres undefined): “inactive”. As to `CC(=O)Oc1ccc(NC(=O)CCC2CCCCC2)c(C(=O)O)c1`, the Potency entry is “inactive”. The result for `COc1ccc(-c2cc(C(=O)N3CCN(c4ccc(F)cc4)CC3)no2)cc1` reads “inactive”. Next, `O=C1/C(=C/c2cccs2)CCc2ccccc21`: 8.2 µM (active); `CC1CN/C(=C\C(=O)c2ccc(Br)cc2)C(=O)N1` (centres undefined): 1.3 µM (active); `O=C1C=CN2CCCC2CC1` (centres undefined): “inactive”. Regarding `C#CCOCCOCCOCCNc1nc(N2CCN(C(=O)C([C@@H](C)O)n3cc([C@@H](N)CCCCN)nn3)CC2)nc(N2CCN(C(=O)[C@H](CCCCN)n3cc(CN)nn3)CC2)n1` (some centres undefined), the Potency result was “inactive”. On to `CC(C)n1cnc2c(NCc3ccccc3)cc(N[C@@H](CO)Cc3ccccc3)cc21`, for which the Potency result is “inactive”. For `CC(C)=C(NC(=O)c1ccccc1)C(=O)N/N=C(\C)c1ccccc1O`, the Potency result was “inactive”.

Consider `Cc1ccoc1C(=O)Nc1cccc(Oc2ccccc2)c1`, for which the Potency is 9.2 µM (active).

As for `COc1cc(OC)cc(-c2c(C#Cc3ccsc3)c3cc(-c4ccc(OC)cc4F)ccc3n2C)c1`, the Potency result is “inactive”.

For `CC(Oc1ccc2c(-c3ccccc3)cc(=O)oc2c1)C(=O)NC(Cc1c[nH]c2ccccc12)C(=O)O` (centres undefined), the Potency result is “inactive”.

As to `O=c1c2c(nc3cc(-c4cccc(Cl)c4)[nH]n13)CCCC2`, the Potency was 0.517 µM (active).

As to `Cc1nn(C(=O)c2ccoc2C)c(N)c1-c1ccccc1`, the Potency is 13 µM (active). As to `Cc1noc(C)c1S(=O)(=O)N(C)C[C@H]1Oc2ccc(NC(=O)C3CCCCC3)cc2C(=O)N([C@H](C)CO)C[C@@H]1C`, the Potency entry was “inactive”. For the compound `CC1(C)CN(c2ccc(-c3ccnc4ncnn34)cc2)C1=O`, the Potency is 12.6 µM (active). For the compound `CCN(CC)c1ccc(/C=N/NC(=O)CNC(=O)c2cccnc2)cc1`, the Potency result is “inactive”. On to `Cc1cc(NC(=O)CN2C(=O)NC(CC(C)C)C2=O)no1` (centres undefined), for which the Potency result is “inactive”. The result for `COc1ccc(-n2cnc3cc(NCc4ccco4)ccc32)cc1` reads 20.6 µM (active); that for `CC1CCCCC12NC(=O)N(CC(=O)OCc1c(F)cccc1Cl)C2=O` (centres undefined), “inactive”; that for `COc1ccccc1CNC(=O)c1ccc(Cl)c(S(=O)(=O)N2CCCC2)c1`, “inactive”.

Regarding `CCN(C[C@H]1N[C@@](CC)(C(=O)OC)[C@H]2C(=O)N(Cc3ccccc3)C(=O)[C@@H]12)S(=O)(=O)c1ccc(C(F)(F)F)cc1`, the Potency entry is “inactive”. Consider `COc1ccc2c(CC(=O)NNC(=O)c3ccccc3F)coc2c1`, for which the Potency result was “inactive”. Turning to `CCOC(=O)c1[nH]c2ccc(C)cc2c1N=C(C)N(C)C`, the Potency entry is “inactive”. Take `Cc1ccc(-c2csc(NC(=O)Cn3[nH]c(=O)c4ccccc4c3=O)n2)cc1`: the Potency result is “inactive”. Next, `Cc1ccc(SCCC(=O)Nc2cc(C)on2)cc1`: “inactive”; `CCC(=O)Nc1ccc2nn(-c3ccc(F)cc3)nc2c1`: 1.46 µM (active).
